Data: PubChem BioAssay (NCATS)
Results filed as inconclusive are left out. A call without a number means that no potency is given here. Calls of active or inactive are those of the source. Unless noted, calls come from the whole dose curve; as a rule, active = well fitted curve in the direction sought with a large enough effect; inconclusive = small, poorly fitted or top-dose-only effect, or another doubt; inactive = no such curve, though single readings can be large; an effect the other way counts as inactive or inconclusive.

Legend:
[1] = biological target: ATP-dependent 6-phosphofructokinase (Trypanosoma brucei brucei) (UniProt O15648); test: qHTS Assay to Find Inhibitors of T. brucei phosphofructokinase: hit validation (AID 492961);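 note: luminescence reports ADP formed as PFK phosphorylates fructose-6-phosphate with ATP; series mostly up to about 51 µM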
Outline: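 Inhibition of parasite PFK is measured as reduced ADP formation, quantified via luciferase after ATP depletion. Assay used 0.1 mM ATP, 0.5 mM F6P, 1.25 nM enzyme, 45 min incubation.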

[2] = biological target: Thyrotropin-releasing hormone receptor (Homo sapiens) (UniProt P34981); test: qHTS for Small Molecule Agonists and Allosteric Enhancers of Human TRH Receptor: Validation Screen for Agonists (AID 493127;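 active = calcium activation more than 3 SD above the typical response in the agonist read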;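 note: intracellular calcium rise by fluo-8 fluorescence before TRH EC20 addition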); settings: TRH receptor agonist cell assay; at 2 µM; stronger effect = higher value
Chain of Thyrotropin-releasing hormone receptor (Homo sapiens) (P34981 whole entry, looked up): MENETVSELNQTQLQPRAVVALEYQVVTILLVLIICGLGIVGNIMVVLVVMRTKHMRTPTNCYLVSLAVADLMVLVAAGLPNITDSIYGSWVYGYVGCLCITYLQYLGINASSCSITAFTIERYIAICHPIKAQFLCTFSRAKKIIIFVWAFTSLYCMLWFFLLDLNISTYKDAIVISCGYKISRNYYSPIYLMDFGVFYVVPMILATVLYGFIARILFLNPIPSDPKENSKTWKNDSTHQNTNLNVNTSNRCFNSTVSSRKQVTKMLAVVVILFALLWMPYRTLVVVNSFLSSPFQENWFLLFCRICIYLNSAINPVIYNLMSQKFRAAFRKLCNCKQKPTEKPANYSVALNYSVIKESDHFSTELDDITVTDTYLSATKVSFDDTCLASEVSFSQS
Outline: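 Read-out: intracellular calcium release measured kinetically by FDSS (fluo-8, ex 480/em 530 nm), 1 reading/s after a 10-cycle baseline. TRHR cells, 2000/well, cultured 18 h at 33.5C, dye-loaded at room temp. Compound-evoked positive calcium signal flags agonists.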

[3] = qHTS for Inhibitors of Cell Surface uPA Generation: Validation Assay (AID 493164);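 note: RAW 264.7 macrophage cells exposed to compound for 18 h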
Outline: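 Compounds are titrated over seven points (2.45 nM–38.3 uM final) onto pre-plated RAW 264.7 cells and incubated for 18 h. Retained intracellular ATP, measured with ATP-Lite, indicates blocked lethal factor entry.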

[4] = biological target: Galactokinase (Homo sapiens) (UniProt P51570); test: qHTS Validation Assay for Inhibitors of Human Galactokinase (GALK) (AID 493189)
Chain of Galactokinase (Homo sapiens) (P51570 whole entry, looked up): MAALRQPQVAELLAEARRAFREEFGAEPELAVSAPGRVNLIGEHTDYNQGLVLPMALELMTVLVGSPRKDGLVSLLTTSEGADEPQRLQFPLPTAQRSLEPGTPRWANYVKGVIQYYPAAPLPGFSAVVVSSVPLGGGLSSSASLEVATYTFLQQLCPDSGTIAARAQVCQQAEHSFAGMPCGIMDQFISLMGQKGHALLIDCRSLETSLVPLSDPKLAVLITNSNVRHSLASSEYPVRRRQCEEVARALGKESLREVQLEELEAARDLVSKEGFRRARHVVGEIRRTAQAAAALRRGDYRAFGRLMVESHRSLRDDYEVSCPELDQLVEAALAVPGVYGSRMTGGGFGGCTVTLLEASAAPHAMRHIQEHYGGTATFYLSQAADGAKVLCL
Outline: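 5 nM GALK / 100 uM galactose / 35 uM ATP, 20 mM HEPES pH8.0, 5 mM MgCl2, 60 mM NaCl, 1 mM DTT, 0.01% BSA (final). RT 1 h; Kinase-Glo Plus luminescence.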

[5] = biological target: Peptidyl-prolyl cis-trans isomerase NIMA-interacting 1 (Homo sapiens) (UniProt Q13526); test: qHTS Validation Assay to Find Inhibitors of Pin1 (AID 504536; active = well fitted inhibition curve with a large enough effect in the polarisation, with a control signal flat, not every such curve was filed as active; the % refers to the polarisation)
Outline: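 Fluorescence polarization competition: compounds (titration) displace HiFluor-488-labeled Pin1-1b peptide from Pin1 (0.3 uM final) in pH 7.5 HEPES buffer with DTT, 10 min at room temperature; %Activity normalized to no-enzyme wells, curves fitted.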

[6] = biological target: Phosphoglycerate kinase, glycosomal (Trypanosoma brucei brucei) (UniProt P07378); test: qHTS Validation Assay to Find Inhibitors of Phosphoglycerate Kinase (AID 504547)
Chain of Phosphoglycerate kinase, glycosomal (Trypanosoma brucei brucei) (P07378 whole entry, looked up): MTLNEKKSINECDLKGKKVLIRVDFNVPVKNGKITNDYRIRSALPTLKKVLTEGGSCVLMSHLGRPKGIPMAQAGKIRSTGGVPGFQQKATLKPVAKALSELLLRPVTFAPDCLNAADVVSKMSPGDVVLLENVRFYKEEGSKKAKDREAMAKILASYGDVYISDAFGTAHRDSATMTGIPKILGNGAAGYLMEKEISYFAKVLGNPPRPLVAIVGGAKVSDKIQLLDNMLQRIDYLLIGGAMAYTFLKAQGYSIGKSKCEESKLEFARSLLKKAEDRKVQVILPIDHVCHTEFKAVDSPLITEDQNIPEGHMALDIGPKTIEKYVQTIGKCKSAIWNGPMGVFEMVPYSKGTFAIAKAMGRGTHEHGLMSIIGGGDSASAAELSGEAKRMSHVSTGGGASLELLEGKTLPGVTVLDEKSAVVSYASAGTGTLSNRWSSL
Outline: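 Compounds are pinned into the substrate/PGK mixture, and GAPDH (100nM final) is added to start the reaction by producing 1,3-BPG. After 60 minutes at room temperature, Kinase-Glo Plus is added and luminescence is measured 10 minutes later.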

[7] = biological target: phosphoglycerate mutase (Leishmania major) (UniProt Q4Q090); test: qHTS Validation Assay to Find Inhibitors of Phosphoglycerate Mutase (AID 504548);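 note: end-point luminescence from Kinase-GloPlus after the PGAM reaction; series mostly up to about 58 µM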
Chain of phosphoglycerate mutase (Leishmania major) (Q4Q090 1-553): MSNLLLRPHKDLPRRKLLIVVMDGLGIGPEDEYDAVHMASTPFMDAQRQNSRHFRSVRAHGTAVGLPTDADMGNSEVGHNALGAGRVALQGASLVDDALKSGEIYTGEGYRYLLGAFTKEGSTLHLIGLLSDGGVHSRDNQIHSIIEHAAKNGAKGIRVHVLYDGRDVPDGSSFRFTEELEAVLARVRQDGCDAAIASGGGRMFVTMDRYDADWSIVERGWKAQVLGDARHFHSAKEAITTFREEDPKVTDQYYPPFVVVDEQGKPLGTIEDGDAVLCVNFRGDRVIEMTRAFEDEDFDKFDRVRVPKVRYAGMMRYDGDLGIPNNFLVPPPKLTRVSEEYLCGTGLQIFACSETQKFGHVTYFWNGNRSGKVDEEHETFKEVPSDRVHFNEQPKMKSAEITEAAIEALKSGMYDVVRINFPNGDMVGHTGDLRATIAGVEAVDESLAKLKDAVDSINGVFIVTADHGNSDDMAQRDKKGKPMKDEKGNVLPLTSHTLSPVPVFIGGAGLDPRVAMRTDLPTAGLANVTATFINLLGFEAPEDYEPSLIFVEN
Outline: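 Inhibition of L. major PGAM was assessed by Kinase-GloPlus luminescence following a 45-minute room-temperature reaction with enzyme at 1.25nM final.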

[8] = biological target: Ubiquitin carboxyl-terminal hydrolase 1 (Homo sapiens) (UniProt O94782); test: Inhibitors of USP1/UAF1: Pilot qHTS (AID 504865);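 note: rhodamine fluorescence freed from ubiquitin-rhodamine substrate followed over time; top concentration of the series differs between compounds; nearly all actives have a fitted effect of over 35% in size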
Chain of Ubiquitin carboxyl-terminal hydrolase 1 (Homo sapiens) (O94782 whole entry, looked up): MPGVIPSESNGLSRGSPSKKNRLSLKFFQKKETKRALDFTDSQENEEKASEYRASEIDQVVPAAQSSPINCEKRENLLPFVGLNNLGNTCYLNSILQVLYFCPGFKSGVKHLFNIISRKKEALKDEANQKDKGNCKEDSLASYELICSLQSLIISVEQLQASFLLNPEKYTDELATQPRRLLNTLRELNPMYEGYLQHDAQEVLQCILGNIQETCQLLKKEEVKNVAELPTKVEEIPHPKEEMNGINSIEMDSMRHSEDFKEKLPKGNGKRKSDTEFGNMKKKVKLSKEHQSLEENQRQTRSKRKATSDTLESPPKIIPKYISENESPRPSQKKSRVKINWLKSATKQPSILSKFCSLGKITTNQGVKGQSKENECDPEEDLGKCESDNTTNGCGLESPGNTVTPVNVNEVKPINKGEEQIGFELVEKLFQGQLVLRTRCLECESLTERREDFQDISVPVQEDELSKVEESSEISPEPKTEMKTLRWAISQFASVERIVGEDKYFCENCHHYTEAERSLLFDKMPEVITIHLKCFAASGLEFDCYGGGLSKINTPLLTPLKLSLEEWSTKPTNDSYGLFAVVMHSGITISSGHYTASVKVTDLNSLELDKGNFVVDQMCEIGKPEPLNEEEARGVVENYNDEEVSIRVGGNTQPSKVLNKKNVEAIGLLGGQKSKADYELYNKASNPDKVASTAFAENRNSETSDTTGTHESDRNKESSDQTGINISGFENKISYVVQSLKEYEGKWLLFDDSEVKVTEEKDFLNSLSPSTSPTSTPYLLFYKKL
Outline: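 In 50mM HEPES pH 7.8 containing 0.5mM EDTA, 1mM TCEP, 0.1 mg/ml BSA and 0.01% Tween-20, 1nM USP1/UAF1 is exposed to compound for 15 min, then Ub-Rho (150nM final) is added and fluorescence is read over time.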

[9] = biological target: Estrogen receptor (Homo sapiens) (UniProt P03372); test: qHTS assay for small molecule antagonists of estrogen receptor alpha signaling (AID 588513; active = well fitted curve in the direction sought with a large enough effect in the signal ratio, with a control signal flat, not every such curve was filed as active; the % refers to the signal ratio)
Chain of Estrogen receptor (Homo sapiens) (P03372 whole entry, looked up): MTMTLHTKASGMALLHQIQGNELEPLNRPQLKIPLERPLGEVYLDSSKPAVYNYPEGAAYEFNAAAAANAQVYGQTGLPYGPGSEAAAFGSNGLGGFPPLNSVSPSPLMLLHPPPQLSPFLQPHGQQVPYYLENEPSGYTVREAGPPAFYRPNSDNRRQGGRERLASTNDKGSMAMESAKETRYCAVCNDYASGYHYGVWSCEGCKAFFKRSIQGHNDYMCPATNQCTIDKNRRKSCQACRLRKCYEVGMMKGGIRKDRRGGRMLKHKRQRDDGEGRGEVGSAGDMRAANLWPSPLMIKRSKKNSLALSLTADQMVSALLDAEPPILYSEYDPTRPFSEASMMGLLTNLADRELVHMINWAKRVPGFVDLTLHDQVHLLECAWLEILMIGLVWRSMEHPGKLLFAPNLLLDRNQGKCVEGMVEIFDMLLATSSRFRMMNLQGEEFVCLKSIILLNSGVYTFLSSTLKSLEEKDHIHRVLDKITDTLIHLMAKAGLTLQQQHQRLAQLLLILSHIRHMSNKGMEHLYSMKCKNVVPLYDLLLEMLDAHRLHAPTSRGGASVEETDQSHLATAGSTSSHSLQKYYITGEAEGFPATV
Outline: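 Fluorescence from CCF4 substrate after 2 h at room temperature gave reporter activity; cells had been exposed to compound and 0.5nM 17-beta-estradiol for 18 h at 37 C. Hill-equation fitting yielded IC50 and maximal response.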

[10] = biological target: Estrogen receptor (Homo sapiens) (UniProt P03372); test: qHTS assay for small molecule agonists of estrogen receptor alpha signaling (AID 588514; calls by dose curve; note: nearly all actives have a fitted effect of over 70% in size)
Outline: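 Read-out: CCF4 fluorescence from a beta-lactamase reporter in ER-alpha-UAS-bla HEK 293 cells after 18 hrs of compound exposure at 37 C. Normalized to 20 nM 17-beta-estradiol (100%) and DMSO (0%).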

[11] = Validation screen for small molecules that induce genotoxicity in human embryonic kidney (HEK293T) cells expressing luciferase-tagged ELG1 (AID 493106)
Outline: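 qHTS format; 2,000 HEK293T ELG1-luc cells/well; 23 nL compound via pin tool; 16 hr, 37 °C/5% CO2; ONE-Glo, 30 min RT; luminescence read.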

[12] = biological target: ATPase family AAA domain-containing protein 5 (Homo sapiens) (UniProt Q96QE3); test: Validation screen for small molecules that inhibit ELG1-dependent DNA repair in human embryonic kidney (HEK293T) cells expressing luciferase-tagged ELG1 (AID 493107);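 note: cells co-treated with the DNA-damaging agent 5-fluorouridine alongside compound; series mostly up to about 46 µM; inhibitors lower the ELG1-luciferase luminescence signal; nearly all actives have a fitted effect of over 70% in size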
Chain of ATPase family AAA domain-containing protein 5 (Homo sapiens) (Q96QE3 whole entry, looked up, the tested form may be a part): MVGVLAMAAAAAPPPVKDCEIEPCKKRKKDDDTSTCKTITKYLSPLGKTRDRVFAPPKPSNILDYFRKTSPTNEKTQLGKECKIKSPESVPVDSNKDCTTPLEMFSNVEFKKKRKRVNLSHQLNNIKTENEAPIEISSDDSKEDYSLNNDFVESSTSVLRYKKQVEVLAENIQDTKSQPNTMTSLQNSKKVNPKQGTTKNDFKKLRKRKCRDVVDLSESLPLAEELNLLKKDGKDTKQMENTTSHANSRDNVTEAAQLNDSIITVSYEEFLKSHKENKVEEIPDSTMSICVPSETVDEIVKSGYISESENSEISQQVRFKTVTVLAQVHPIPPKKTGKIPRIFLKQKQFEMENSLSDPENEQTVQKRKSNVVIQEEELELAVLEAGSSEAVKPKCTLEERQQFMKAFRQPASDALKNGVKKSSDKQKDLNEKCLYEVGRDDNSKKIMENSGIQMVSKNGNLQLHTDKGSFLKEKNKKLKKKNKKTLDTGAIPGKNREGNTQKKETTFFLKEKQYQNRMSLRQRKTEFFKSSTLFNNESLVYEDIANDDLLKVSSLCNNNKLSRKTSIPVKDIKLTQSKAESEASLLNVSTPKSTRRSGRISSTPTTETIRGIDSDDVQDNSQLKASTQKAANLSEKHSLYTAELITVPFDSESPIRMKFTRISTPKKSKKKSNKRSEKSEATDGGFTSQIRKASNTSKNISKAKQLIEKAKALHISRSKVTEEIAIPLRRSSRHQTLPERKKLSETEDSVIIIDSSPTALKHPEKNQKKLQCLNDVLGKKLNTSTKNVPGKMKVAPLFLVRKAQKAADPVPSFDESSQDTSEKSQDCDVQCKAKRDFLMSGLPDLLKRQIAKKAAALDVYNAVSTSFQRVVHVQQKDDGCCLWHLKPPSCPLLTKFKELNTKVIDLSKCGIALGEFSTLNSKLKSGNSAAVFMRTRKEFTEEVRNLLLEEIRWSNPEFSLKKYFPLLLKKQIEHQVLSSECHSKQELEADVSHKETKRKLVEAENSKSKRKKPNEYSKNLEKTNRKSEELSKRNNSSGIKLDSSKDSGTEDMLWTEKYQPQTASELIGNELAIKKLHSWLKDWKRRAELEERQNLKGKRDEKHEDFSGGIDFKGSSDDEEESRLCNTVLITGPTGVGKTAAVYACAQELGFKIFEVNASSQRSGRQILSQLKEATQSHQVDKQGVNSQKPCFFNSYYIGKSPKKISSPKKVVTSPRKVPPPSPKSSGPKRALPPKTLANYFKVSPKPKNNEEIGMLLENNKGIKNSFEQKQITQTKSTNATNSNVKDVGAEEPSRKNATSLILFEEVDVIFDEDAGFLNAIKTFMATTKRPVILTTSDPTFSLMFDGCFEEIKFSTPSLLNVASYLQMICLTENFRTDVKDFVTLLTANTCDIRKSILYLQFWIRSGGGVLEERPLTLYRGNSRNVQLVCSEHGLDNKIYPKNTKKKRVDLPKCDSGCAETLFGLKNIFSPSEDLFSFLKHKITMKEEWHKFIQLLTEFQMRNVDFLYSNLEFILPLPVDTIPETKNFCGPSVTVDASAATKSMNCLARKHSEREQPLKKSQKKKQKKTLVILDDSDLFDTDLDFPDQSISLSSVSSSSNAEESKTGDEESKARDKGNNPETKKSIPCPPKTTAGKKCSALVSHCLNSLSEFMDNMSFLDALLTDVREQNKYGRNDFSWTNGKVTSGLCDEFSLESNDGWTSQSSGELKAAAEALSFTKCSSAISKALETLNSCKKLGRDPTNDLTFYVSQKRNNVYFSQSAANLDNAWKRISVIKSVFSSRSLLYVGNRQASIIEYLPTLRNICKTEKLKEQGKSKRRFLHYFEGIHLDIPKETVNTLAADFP
Outline: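 ELG1-luciferase HEK293T reporter; 5-fluorouridine + compound/DMSO, 16 hr, 37 °C, 5% CO2; ONE-Glo 30 min RT; luminescence read, qHTS format.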

[13] = Nrf2 qHTS screen for inhibitors: Validation (AID 493153; active = well fitted inhibition curve with a large enough effect in the main read-out, with a control signal flat, not every such curve was filed as active); settings: Potency: luciferase luminescence; viability change: measured here: cytotoxicity max response
Outline: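 Concentration-response test in A549 ARE_Fluc reporter cells (5% FBS OPTI-MEM), compound exposure 18-24 h at 37°C, 5% CO2. Cell viability measured first by CellTiter-Fluor fluorescence; ARE-driven luciferase luminescence then measured as Nrf2 activity.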

[14] = Validation screen for small molecules that induce DNA re-replication in SW480 colon adenocarcinoma cells (AID 504364)
Outline: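 Read-out: total Hoechst intensity of nuclei by fluorescence scanning imager; hits raise the fraction of nuclei with elevated DNA content. Cells received compound for 48 hr at 37 C before a 40 min stain.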

[15] = qHTS for Inhibitors of ATXN expression: Validation of Cytotoxic Assay (AID 588349)
Outline: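 Cytotoxicity counter-screen: HEK293 cells exposed to compound titrations, 72 hr, 37 degrees C. Read-out is intracellular ATP (CellTiter Glo luminescence) as a viability measure.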

[16] = qHTS for Inhibitors of ATXN expression: Validation (AID 588378); note: series mostly up to about 57 µM; nearly all actives have a fitted effect of over 75% in size
Outline: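 Compounds were pinned onto attached HEK293 cells carrying an ATXN2-firefly luciferase construct and incubated 24 hrs at 37 degrees C. Each well then received a fluorescent viability reagent followed by luciferase substrate for end-point luminescence.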

[17] = biological target: DNA dC->dU-editing enzyme APOBEC-3G (Homo sapiens) (UniProt Q9HC16); test: qHTS for inhibitors of Vif-A3G interactions: Validation (AID 588379)
Outline: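 Yellow fluorescence (Ex 488, Em 500-530) of Vif-coexpressing HeLa A3G-eYFP cells, scanned by Acumen cytometer, reports blocked A3G degradation. Cells plated at 700/well overnight at 37 deg C before compound addition, then a further overnight compound incubation at 37 deg C.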

| SMILES | outcome [1] | activation [2] | outcome [3] | outcome [4] | outcome [5] | outcome [6] | outcome [7] | Potency [8] | outcome [9] | Potency [10] | Potency [11] | Potency [12] | Potency [13] | viability change [13] | outcome [14] | Potency [15] | Potency [16] | outcome [17] |
| --- | --- | --- | --- | --- | --- | --- | --- | --- | --- | --- | --- | --- | --- | --- | --- | --- | --- | --- |
| Nc1ncn([C@@H]2O[C@H](CO)[C@@H](O)[C@H]2O)c(=O)n1 | inactive | 1.31% (inactive) | inactive | inactive | inactive | inactive | inactive | inactive | inactive | inactive |  |  |  |  |  |  |  |  |
| NC(Cc1ccc(Cl)cc1)C(=O)O (stereo not given) |  | 0.75% (inactive) | inactive | inactive | inactive | inactive | inactive | inactive |  |  | inactive | inactive | inactive | -1.14% | inactive | inactive | inactive |  |
| Cc1scc2c1N(C(=O)CN1CCN(C)CC1)c1ccccc1NC2=O |  | 0.5% (inactive) | inactive | inactive | inactive | inactive | inactive | inactive |  |  | inactive | inactive |  |  | inactive | inactive | inactive | inactive |
| C(=C\c1ccccc1)/CN1CCN(C(c2ccccc2)c2ccccc2)CC1 |  | 0.438% (inactive) | inactive |  | inactive | inactive | inactive |  |  |  | inactive | inactive | inactive | -2.4% | inactive | inactive | inactive |  |
| Cc1ccc(S(=O)(=O)NC(=O)NN2CCCCCC2)cc1 |  | 0.188% (inactive) | inactive | inactive | inactive | inactive | inactive |  | inactive | inactive | inactive | inactive | inactive | -3.67% | inactive | inactive | inactive |  |
| COc1ccc(CCN(C)CCCC(C#N)(c2cc(OC)c(OC)c(OC)c2)C(C)C)cc1OC (stereo not given) |  | 3% (inactive) | inactive | inactive | inactive | inactive | inactive | inactive |  |  | inactive | inactive |  |  | inactive |  |  |  |
| CC(C)(C)NCC(O)c1cc(O)cc(O)c1 (stereo not given) |  | 0.438% (inactive) | inactive | inactive | inactive | inactive | inactive | inactive |  |  | inactive | inactive | inactive | 2.92% | inactive | inactive | inactive |  |
| CCCN(CCC)CCc1cccc2c1CC(=O)N2 |  | -3.31% (inactive) | inactive |  | inactive | inactive | inactive | inactive |  |  | inactive | inactive | inactive | 1.11% | inactive | inactive | inactive |  |
| CN(C)CC/C=C1\c2ccccc2COc2ccccc21 |  | 2.94% (inactive) | inactive |  |  | inactive | inactive | inactive |  |  | inactive | inactive | inactive | 10.6% | inactive | inactive |  | inactive |
| Cc1nc2ccccn2c(=O)c1CCN1CCC(C(=O)c2ccc(F)cc2)CC1 |  | 1.44% (inactive) | inactive | inactive |  | inactive | inactive | inactive |  |  | inactive |  | inactive | -13.1% | inactive | inactive | inactive |  |
